experiment: inhibition of PAO1 biofilm formation – strain PAO1, LB-PBS medium, absorbance 600 nm, primary screen (AID 1176); further: test concentration not given here; settings: P. aeruginosa PAO1 growth/biofilm, A600, 12 h; higher = more signal; call rule not given here

z-score, inactive:
COCCOC(=O)N1C(=O)[C@@]2(c3cc(C#Cc4ccc(OC)cc4)ccc31)[C@H](C(=O)N1CCCCCCC1)[C@H]1C(=O)O[C@H](c3ccccc3)[C@H](c3ccccc3)N1[C@@H]2c1ccc(O)cc1 0.721, CN(C)C(=O)[C@]1(CCC(=O)OC(C)(C)C)N=C(c2ccc(OCCCO)cc2)O[C@@H]1c1ccccc1 0.248, COC(=O)c1c(CC[C@@H](CO)NC(=O)N[C@H](Cn2cc(-c3ccccc3C)nn2)C(C)C)oc(C(C)=O)c1C(=O)OC 0.574, Cc1ccc(S[C@]2(C(=O)O)CC(=O)N(Cc3ccccc3Cl)[C@@H]2c2ccc(CO)cc2)cc1 1.42, COCCOC(=O)N1C(=O)[C@@]2(c3ccccc31)[C@H](C(=O)N1CCN(c3ncccn3)CC1)[C@H]1C(=O)O[C@H](c3ccccc3)[C@H](c3ccccc3)N1[C@@H]2c1ccc(OCCO)cc1 2, COCCOC(=O)N1C(=O)[C@@]2(c3cc(C#Cc4ccc(OC)cc4)ccc31)[C@H](C(=O)N1CCN(c3ncccn3)CC1)[C@H]1C(=O)O[C@H](c3ccccc3)[C@H](c3ccccc3)N1[C@@H]2c1ccccc1OCCO 3.8, NCCCCCNC(=O)[C@@H]1C[C@@H]2C(=O)N[C@@H](CCCCN)C(=O)N2[C@@H]1c1cccc(OCCO)c1 -0.105, COc1ccc([Si](C)(C)[C@H]2[C@H](CCn3cc([C@H](O)c4ccccc4)nn3)O[C@@]3(C(=O)N(Cc4ccc(N5CCC5=O)cc4)c4ccccc43)[C@@H]2C)cc1 0.401, O=C1C[C@@](C(=O)NCC(F)(F)F)(c2ccc([N+](=O)[O-])cc2)[C@@H](c2ccc(CO)cc2)N1C1CCCCC1 0.416, C#CCNC(=O)[C@H](Cc1ccccc1)NC(=O)[C@@H](N=[N+]=[N-])C(C)C -0.24, C[C@H]1C2=C3C(CC[C@H]4C(OCc5ccc(F)cc5C(F)(F)F)OC[C@](C)([C@@H]34)N(C(=O)OC(C)(C)C)C2)C2COC(=O)OCC21 (stereo partly specified) 0.371, CC(C)(C)OC(=O)CC[C@]1(C(=O)N2CCOCC2)N=C(c2ccc(OCCCO)cc2)O[C@H]1c1ccccc1 -0.537, COc1ccc([Si](C)(C)[C@H]2[C@H](CCn3cc([C@H](O)c4ccccc4)nn3)O[C@@]3(C(=O)N(Cc4cccc(N5C(=O)c6cccc7cccc5c67)c4)c4ccccc43)[C@@H]2C)cc1 1.42, C=C(C(=O)CC[C@H](OC(=O)c1cccnc1)c1ccc(CO)o1)C(C)C 0.354, C=CC1c2cc(O)c(OC)cc2CCN1Cc1sc2ccccc2c1Cl (stereo unspecified) -0.227, CC(C)(C)OC(=O)CC[C@@]1(C(=O)O)N=C(c2ccc(OCCCO)cc2)O[C@@H]1c1ccccc1CN=[N+]=[N-] -0.0988, CC=CC(O)C1C=CC2C(=O)N(C)C(=O)C2N1N1CCCCC1 (stereo unspecified) 0.378, CO[C@H]1O[C@H](CO)[C@@H](OC(=O)Nc2ccccc2-c2ccccc2)[C@H](OC(=O)Nc2ccc3c(c2)OCO3)[C@@H]1OC(=O)Nc1ccc2c(c1)OCO2 1.86, O=C1NCC(=O)N2[C@@H]1C[C@@H](C(=O)O)[C@H]2c1ccc(O)cc1 0.463, C[C@@H](OCc1ccccc1)C1NC(=O)[C@@]23C(=O)N[C@@H](Cc4ccccc4)C2[C@H](C)[C@@]2(C)O[C@H]2C3/C=C/C/C=C\CNC(=O)CNC1=O (stereo partly specified) 0.662, CCOC(=O)[C@H]1C/C=C/C[C@H](C(=O)OCC)C(=O)O[C@H]2[C@@H](OC)O[C@H](CO)[C@@H](OC(=O)CCc3ccccc3)[C@@H]2OC1=O 0.759, C=C(CCCC)/C(=C/C[C@@H](OC(C)=O)c1ccc(CO)o1)c1cc(C(=O)OC)ccc1OC 1.23, C=CCOC(=O)[C@@H]1[C@H]2C(=O)O[C@H](c3ccccc3)[C@H](c3ccccc3)N2[C@H](c2ccc(OCCOC(=O)[C@H]3C[C@H]4C(=O)N[C@@H](CCCC[N+](C)(C)C)C(=O)N4[C@H]3c3ccc(O)cc3)cc2)[C@@]12C(=O)Nc1ccc(I)cc12 2.01, COC1(C)CN(Cc2ccccc2Br)[C@H](/C=C/c2ccccc2)[C@H](Cc2ccccc2)O1 (stereo partly specified) 0.331, C=CCN1C(=O)[C@]2(CC=C)N=C(c3ccc(OCCCO)cc3)O[C@@H]2c2ccccc21 1.26, CCCC=C(CCC)[C@@H](NP(=O)(c1ccccc1)c1ccccc1)c1ccc(C(F)(F)F)cc1 -0.511, CC(C)N1C(=O)[C@@]2(c3ccc([N+](=O)[O-])cc3)CC(=O)N(C3CCCCC3)[C@@H]2c2ccc(CO)cc21 -0.0065, CON(C)C(=O)C=C1C[C@@H](c2cccc(Cl)c2)O[C@@H](c2cccc(Cl)c2)O1 -0.184, [N-]=[N+]=NCc1ccccc1C[C@@]1(C(N)=O)N=C(c2ccc(OCCCO)cc2)O[C@@H]1c1ccccc1CN=[N+]=[N-] 0.261, O=C(O)[C@H]1C[C@H]2C(=O)N3CCC[C@H]3C(=O)N2[C@H]1c1cccc(OCCO)c1 -0.695, C=C(CCCC)C(=O)CC[C@@H](OC(=O)c1ccccc1-c1ccccc1C(=O)O)c1cccc(OCCO)c1 0.543, [N-]=[N+]=NCc1ccccc1C[C@]1(C(=O)NCC(O)CO)N=C(c2ccc(OCCCO)cc2)O[C@H]1c1ccccc1CN=[N+]=[N-] (stereo partly specified) 1.09, C=CCNC(=O)[C@@H]1[C@H]2C(=O)O[C@H](c3ccccc3)[C@H](c3ccccc3)N2[C@H](c2ccc(OCCO)cc2)[C@@]12C(=O)N(C(=O)OCCOC)c1ccc(C#CC3=CCCCC3)cc12 2.17, O=C1OCCC=C[C@H]2OC34C=CCN(c5ccc(Cl)cc5)C(=O)[C@H]3N(CCCCCO)C(=O)[C@@H]4C12 (stereo partly specified) -0.525, COc1c(C)cc(-c2cc3c(c(-c4ccccc4)n2)[Si](C(C)C)(C(C)C)OC3)cc1C 0.173, CCCCN1CC=CC23O[C@@H]4/C=C\CCC(C)OC(=O)C4[C@H]2C(=O)N(CCCCCCO)[C@@H]3C1=O (stereo partly specified) 0.109

— PubChem BioAssay
